What all share (assay): NCI-60 one-dose screen, 48 h (100 = growth as untreated, 0 = no growth, -100 = all killed)
Holding throughout (settings): 10 µM unless noted

In test [1] the test system is NCI-H23 lung.
Test [2] has as its system NCI-H226 lung.
Test [3] deals with NCI-H322M lung.
Test [4] concerns HOP-62 NSCLC.
The test system of test [5] is NCI-H460 lung.
The subject of test [6] is HOP-92 NSCLC.
Test [7] concerns NCI-H522 lung.
Test [8] relates to A549/ATCC NSCLC.
The test system of test [9] is 786-0 renal.
Test [10] has as its system COLO 205 colon.

The panel holds about 83,000 compounds, 20% with a hit somewhere; the sample as a whole holds those more often.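 Growth was measured after 48 h exposure to one concentration of compound in 96-well plates. Values under 10 count as active.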 A number with no mark means an inactive call. Calls of active or inactive are those of the source.

For `CN1CCN(c2ccc(Nc3nc(NCCNC(=O)c4ccccc4)c4sccc4n3)cc2)CC1`, the growth is 74.2% in test [1]; 108% in test [2]; 85.2% in test [3]; 104% in test [4]; 74% in test [5]; 69.4% in test [6]. For the same compound, the growth in [7] was 68.4%; in [8] it was 67.4%; in test [9], 45.6%; in [10], 56.5%.
For the compound `O=C(/C=C/C=C/c1csc(Br)n1)NO`, the growth in test [1] is 103%; in test [2], 103%; in test [3], 99.4%; in test [4], 112%; in test [5], 92.2%; in test [6], 129%. For the same compound, the growth in test [7] is 79.1%; in [8], 93.5%; in [9] it was 101%; in [10], 110%.
For the compound `C#CCOc1ccccc1/C=N/Nc1nc(-c2ccc(Cl)cc2)cs1`, the growth is 83.3% in test [1]; 82.8% in [2]; 90.6% in [3]; 96% in test [4]; 97.7% in test [5]; 88.2% in test [6]. Besides, the growth in [7] was 87.8%; in test [8], 101%; in [9] it was 102%; in [10] it was 109%.
Turning to `Brc1cccc(-c2cc(-c3ccc4c(c3)OC=CO4)[nH]n2)c1`, the growth in [1] was 58.2%; in [2] it was 78%; in test [3] it was 49.8%; in [4], 58.1%; in test [5], 15.1%; in test [6] it was 96.3%. Also, the growth in test [7] was 29.4%; in test [8] it was 37.5%; in [9], 70.4%; in test [10], 36.1%.
On to `O=C(Nc1ccccc1)Nc1nc2ccc([N+](=O)[O-])cc2[nH]1`, for which the growth in test [1] was 39.5%; in [2], 55.4%; in [3], 58.5%; in test [4], 105%; in test [5], 44.1%; in [6], -5.31% (active). Also, the growth in test [7] was 28.4%; in test [8] it was 56.7%; in test [9] it was 67.5%; in [10], 88.7%.
`O=C(CCCCCCNC(=O)C(O)(O)C(F)(F)F)Nc1ccc(-c2ccccc2)cc1`: the growth in [1] was 9.87% (active); in test [2] it was 39.4%; in test [3], 28.2%; in test [4], -4.5% (active); in test [5], 7.65% (active); in test [6], -13.6% (active). Moreover, the growth was -30.9% (active) in [7], 8.66% (active) in test [8], 22.8% in test [9] and -61.9% (active) in test [10].
Consider `COC(=O)c1cccc(NC2=C(Cl)C(=O)c3nc(C)ccc3C2=O)c1`, for which the growth in test [1] was 53.1%; in [2], 87%; in test [3], 103%; in [4] it was 113%; in test [5] it was 101%; in test [6] it was 121%. In addition, the growth in [7] was 65.1%; in test [8] it was 102%; in test [9], 98.2%; in [10], 116%.
On to `O=c1[nH][nH]c(-c2ccc(F)cc2)c1-c1nc2ccccc2s1`, for which the growth was 89.9% in test [1]; 82.3% in test [2]; 88.7% in test [3]; 89.4% in test [4]; 92.2% in test [5]; 77.1% in test [6]. Further, the growth in test [7] is 92.9%; in test [8], 111%; in test [9], 107%; in [10], 113%.
Regarding `Cn1cc(-c2nnc(N)nc2-c2c[nH]c3ccc(F)cc23)c2cc(Br)ccc21`, the growth is 26.4% in test [1]; 27.4% in [2]; 41.8% in test [3]; 30.9% in test [4]; 13.8% in test [5]; 56.5% in test [6]. The growth in test [7] was -0.551% (active); in test [8], 38.6%; in [9] it was 21.5%; in [10] it was 9.15% (active).
Turning to `COc1cccc2c1[C@H](OC)[C@]13O[C@@]1(C2=O)[C@H](O)[C@H](C)[C@@](O)(C(=O)[C@@H]1O[C@H]1C)[C@@H]3O`, the growth in [1] is -63.9% (active); in test [2], -54.4% (active); in test [3] it was 1.69% (active); in test [4], -26% (active); in test [5] it was -33.2% (active); in test [6] it was -16.8% (active). For the same compound, the growth in test [7] is -31.9% (active); in test [8], -16.7% (active); in [9], -16.9% (active); in test [10], -44.9% (active).
As to `CN1CCN(Cc2ccc(NC(=O)c3cncc(C#Cc4cnc5ccc(OCC(F)F)nn45)c3)cc2C(F)(F)F)CC1`, the growth in test [1] is -51.2% (active); in test [2], -62.6% (active); in test [3], -35.4% (active); in test [4] it was -76.6% (active); in [5], -85% (active); in test [6], -30.7% (active). Also, the growth in test [7] is -75.9% (active); in test [8], -61.6% (active); in test [9] it was -90.3% (active); in test [10], -87.7% (active).
Take `N#Cc1c(-c2cccs2)cc(-c2cnccn2)nc1SCC(=O)N/N=C/c1ccncc1`: the growth in test [1] is 102%; in [2] it was 104%; in [3], 116%; in test [4], 106%; in [5], 108%; in [6] it was 98.4%. Also, the growth in [7] was 96.1%; in test [8] it was 107%; in test [9], 104%; in test [10], 118%.
`O=S(=O)(NCCCNc1nccc(-c2[nH]c(-c3ccccc3)nc2-c2ccc(F)c(O)c2)n1)c1ccc(C(F)(F)F)cc1`: the growth in [1] was 70.7%; in test [2], 48.5%; in test [3] it was 95.4%; in [4] it was 62.3%; in test [5], 16.3%; in test [6] it was 71.6%. The growth is 18.8% in test [7], 41.7% in [8], 48% in test [9] and 88.3% in test [10].
In the case of `C#CCN(C)CCCOc1ccc(NCc2ccc(/C=C/C(=O)NO)cc2)cc1Cl`, the growth is -24% (active) in test [1]; -11.7% (active) in test [2]; 9.85% (active) in test [3]; 3.99% (active) in [4]; 4.27% (active) in test [5]; -27.6% (active) in [6]. Also, the growth in test [7] was 2.32% (active); in test [8], -3.43% (active); in [9], -2.14% (active); in [10], -24.4% (active).

The record behind these values is PubChem BioAssay (NCI).
